Test results taken from PubChem BioAssay AID372 (MTDP, 2006).
Hit rate of the full screen: of about 100,000 compounds, about 770 (0.77%) were called active. No stated cut-off is given here; in the data, active means inhibition above about 50%; inactive means the rest. For the sample, actives were picked, then their nearest neighbours and some compounds at random.

Target: Gag-Pol polyprotein (Human immunodeficiency virus type 1 group M subtype B (isolate HXB2)) (UniProt P04585)
Assay: RNase H inhibition, HIV 1 Gag Pol polyprotein, FRET biochemical assay, screening (AID 372)
Details: HIV-1 RT RNase H, FRET RNA/DNA substrate fluorescence; at 10 µM; active compounds read high

Compound	inhibition
COc1ccccc1/C=N/NC(=O)C(C)Sc1nc(C)cc(C)n1 (stereo unspecified)	14% (inactive)
Cc1cc([N+](=O)[O-])ccc1-c1ccc(/C=C2/C(=O)NC(=O)N(c3ccccc3)C2=O)o1	17% (inactive)
O=C(Nc1ccccc1)c1ccccc1C(=O)OCCCCCc1cccs1	1% (inactive)
O=C(/C=C/c1ccco1)/C=C/c1ccc(-c2ccc(Br)cc2)o1	33% (inactive)
O=C(c1ccccc1)N1N=C(c2ccccc2)CC1(O)C(F)(F)F (stereo unspecified)	9% (inactive)
O=C1/C(=C/c2ccc(-c3ccc(Cl)cc3C(=O)O)o2)Sc2ccccc21	21% (inactive)
COc1cc(/C=C2\SC(=S)N(Nc3ccccc3)C2=O)cc(OC)c1OC	4% (inactive)
O=C(O)c1cccc([N+](=O)[O-])c1C(=O)Nc1cccc(Cl)c1	7% (inactive)
COc1ccc2c(c1)C1C=CCC1C(C(=O)O)N2 (stereo unspecified)	25% (inactive)
O=C(N/N=C/c1ccc(O)c(O)c1)c1ccc(Br)cc1	41% (inactive)
Cc1ccc(/C=C/C(=O)NC(=S)Nc2ccc(S(=O)(=O)N=C(N)N)cc2)cc1	63% (active)
COc1ccc(OC)c(/C=C2\C(=O)NC(=S)N(c3ccc(Br)cc3)C2=O)c1	12% (inactive)
COc1cc(/C=N\NC(=O)C2COc3cc4ccccc4cc3O2)ccc1OCc1ccccc1 (stereo unspecified)	14% (inactive)
Ic1cccc(-c2nc(-c3ccncc3)no2)c1	59% (active)
CCOc1ccc(C(=O)NC(=S)Nc2ccc(C)cc2)cc1Br	11% (inactive)
Oc1ccc(/C=N/Nc2nncc(-c3ccccc3)n2)c(O)c1	23% (inactive)
Cc1ccc(C)c(NC(=S)NC(=O)c2ccc(C)c([N+](=O)[O-])c2)c1	33% (inactive)
Cc1ccc(S(=O)(=O)N(CC(O)CN(CC(C)C)CC(C)C)c2cccc(C)c2)cc1 (stereo unspecified)	9% (inactive)
COC(=O)C1=C(C)N(C)C(=O)NC1c1cc2c(cc1[N+](=O)[O-])OCO2 (stereo unspecified)	3% (inactive)
CCOC(=O)C1=C(C)N=c2s/c(=C\c3ccc(O)c(OC)c3)c(=O)n2C1c1cc(OC)ccc1OC (stereo unspecified)	0% (inactive)
Cc1ccc(/C=C2\SC(=S)N(CCC(=O)Nc3ccc(Cl)cc3)C2=O)cc1	18% (inactive)
CCOc1ccc(OCCCCOc2ccccc2C)cc1	18% (inactive)

Compound	inhibition
Cc1ccc(S(=O)(=O)N(c2ccc(Br)cc2F)S(=O)(=O)c2ccc(C)cc2)cc1	16% (inactive)
COc1cc(NC(=S)NC(=O)c2ccc(Cl)cc2)ccc1NC(=O)c1ccco1	42% (inactive)
Cc1ccccc1Cn1cc(C=C2C(=O)NC(=O)NC2=O)c2ccccc21	43% (inactive)
COc1ccc(C(=O)NC(=S)Nc2ccc(-c3nc4ccc(C)cc4o3)cc2)cc1Br	60% (active)
NC1=NC(=O)/C(=C/c2cc(Br)ccc2OCc2ccccc2)S1	9% (inactive)
Cc1ccc(N(CC(=O)N/N=C/c2cccc(Cl)c2)S(=O)(=O)c2ccc(F)cc2)cc1	13% (inactive)
COC(=O)c1cc(NC(=O)c2ccc(-c3ccccc3[N+](=O)[O-])o2)cc(C(=O)OC)c1	45% (inactive)
O=c1c(-c2ccccc2Cl)coc2c(O)c(O)ccc12	55% (active)
CCOC(=O)C1CCCN(C(=O)N2CCOCC2)C1 (stereo unspecified)	12% (inactive)
O=C(N/N=C/c1ccccc1[N+](=O)[O-])c1ccccc1	28% (inactive)
O=C(CSc1nc2ccc([N+](=O)[O-])cc2s1)c1ccc(Cl)cc1	11% (inactive)
COc1ccc(I)cc1S(=O)(=O)N1CCN(c2ccc(F)cc2)CC1	16% (inactive)
O=C(N/N=C/c1ccc(Cl)c([N+](=O)[O-])c1)c1ccc(O)cc1	22% (inactive)
COc1ccc(-n2nc3ccc(NC(=O)c4ccc(OC)c([N+](=O)[O-])c4)cc3n2)cc1	3% (inactive)
CCCCc1ccc(/C(C)=N/Nc2cc(-n3cc(C)cn3)ncn2)cc1	0% (inactive)
O=C(Nc1cccc(Cl)c1)OCCOc1cccc(F)c1	58% (active)
O=C(Nc1cccc(NC(=O)C(Cl)(Cl)Cl)c1)c1ccc(Cl)cc1Cl	13% (inactive)
Cc1cc2c(cc1C)CN(c1cccc(C(=O)N/N=C/c3ccc(O)c(O)c3)c1)C2	62% (active)
CN(C)c1ccc(C(c2c[nH]c3ccccc23)c2c[nH]c3ccccc23)cc1	23% (inactive)
CCN1C(=O)C(=Cc2ccc(O)cc2)C(=O)NC1=S	4% (inactive)
O=C1c2ccccc2C(=O)c2cc(NC(=O)c3coc4ccccc34)ccc21	63% (active)
COc1ccc(C(=O)NC(NC(=O)c2ccc(OC)c(OC)c2)c2ccc(Br)cc2)cc1OC	6% (inactive)

Compound	inhibition
CC(=O)C1=C(Nc2ccc(Br)cc2)CC(C)(O)C(C(C)=O)C1c1ccc([N+](=O)[O-])cc1 (stereo unspecified)	4% (inactive)
COc1ccc(-n2cnc(N)c2C(=O)c2cccc([N+](=O)[O-])c2)cc1	1% (inactive)
Cc1cccc(OC(=O)c2cccc([N+](=O)[O-])c2)c1	6% (inactive)
Cc1ccc2c(c1)c(N=NC(=O)COc1ccccc1C)c(O)n2C	20% (inactive)
COc1ccc(Cl)cc1C(=O)Nc1ccc(Cl)c(-c2nc3ncccc3o2)c1	57% (active)
O=C(Nc1ccc(NC(=O)c2cc([N+](=O)[O-])cc([N+](=O)[O-])c2)cc1)c1cccc(Br)c1	12% (inactive)
CC1=NN(c2ccc(S(N)(=O)=O)cc2)C(=O)/C1=C\c1ccc(-c2ccc(Cl)c([N+](=O)[O-])c2)o1	80% (active)
CN1CCN(/N=C/c2ccc([N+](=O)[O-])s2)CC1	6% (inactive)
O=C(Nc1ccc(S(=O)(=O)N2CCOCC2)cc1)c1ccccc1Cl	0% (inactive)
O=C(/C=C/c1ccccc1)NC(=S)Nc1ccc(NC(=O)c2ccccc2)cc1	9% (inactive)
Cn1ccnc1SCC(=O)n1c2c(c3ccccc31)CCCC2	0% (inactive)
O=C(Nc1ccc(-c2nc3ccccc3[nH]2)cc1)c1ccc(Cl)c(Cl)c1	59% (active)
CCOC(=O)Cc1csc(N/N=C\c2c(Cl)ccc(Cl)c2Cl)n1	20% (inactive)
Cc1ccc(-c2n[nH]c(=S)n2N=Cc2ccccc2OCC(=O)O)cc1	12% (inactive)
O=C(N/N=C/c1ccc(Cl)c([N+](=O)[O-])c1)c1ccc(O)c(O)c1	53% (active)
O=C(Nc1cccc(Cl)c1Cl)c1ccc(-c2ccc(Br)cc2)o1	57% (active)
O=C(O)Cn1cc(/C=C2\C(=O)NC(=S)N(c3ccccc3F)C2=O)c2ccccc21	55% (active)
O=C(Nc1nnc(CSCc2ccccc2)s1)Nc1ccc(Cl)cc1Cl	39% (inactive)
COCCNC(=O)COc1ccc(Cl)cc1Br	14% (inactive)
O=c1cc2oc3cc(O)c(O)cc3c(-c3ccccc3[N+](=O)[O-])c-2cc1O	69% (active)
CCOC(=O)c1ccccc1NC(=O)c1cnn2c1NC(c1ccccc1)CC2C(F)(F)F (stereo unspecified)	17% (inactive)
COc1ccc(-c2nc(-c3ccccn3)no2)cc1OC	10% (inactive)
